Consider 42 compounds from PubChem BioAssay AID2685 (National Center for Advancing Translational Sciences (NCATS), 2010).

The structures appear in SMILES notation. The whole screen tested about 320,000 compounds, of which about 2,100 (0.66%) were called active. Another 53% or so got no clear call; they are omitted. Calls come from the whole dose curve; as a rule, active = well fitted inhibition curve with a large enough effect in the signal ratio, with a control signal flat (not every such curve was filed as active); inconclusive = small, poorly fitted or top-dose-only effect, or effect the other way, or a change in a side signal; inactive = flat fitted curve, though single readings scatter; the % refers to the signal ratio. The list comes from a sample in which actives are over-represented; it also holds similar structures and randomly drawn compounds.
Potency is the fitted concentration of half-maximal effect.

This assay in a line: qHTS Assay for Lipid Storage Modulators in Drosophila S3 Cells.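 For cell number change: cells counted by Cell Tracker Red CMTPX staining in the red channel.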 For lipid storage change, negative = inhibition: % is set by controls: 0 for no effect and ±100 for the full control effect. The following applies: BODIPY lipid droplet fluorescence, 18-24 h, cells fed with added oleic acid; cell number change: measured here: cell count max response; series mostly up to 46.1 µM; lipid storage change, negative = inhibition: at the top concentration. The gist of the method: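 Drosophila S3 cells loaded with oleic acid (400 uM, as added) and compounds at several concentrations; lipid droplets imaged by 488-nm laser-scanning cytometry, 500–530 nm intensity and object ratio to cell channel. Percent activity normalized to 20 uM Triacsin C.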
As for `COc1ccc(Cl)cc1NC(=O)CCn1c(=O)oc2ccccc21`, the “lipid storage change, negative = inhibition” value is -13.1% (inactive).

As for `Cc1cc(N2CCN(c3ccccc3)CC2)n2cc(-c3ccccc3)nc2n1`, the “lipid storage change, negative = inhibition” value is 0.159% (inactive) and the cell number change is 0.751%.

As to `COc1ccc(CCNc2c(C=O)c(=O)[nH]c3ccccc23)cc1OC`, the result was inactive.

As to `Fc1ccc(-n2ncc3c(SCc4cccnc4)ncnc32)cc1`, the Potency was 23.1 µM (active) and the cell number change is -12.6%.

Regarding `O=C(Nc1ccc(OC(F)F)cc1)c1ccccn1`, the “lipid storage change, negative = inhibition” value was 7.36% (inactive) and the cell number change stood at 7.91%.

Regarding `CCN1C(=O)/C(=c2\sc3nc(=O)c(Cc4ccccc4)nn3c2=O)c2ccccc21`, the “lipid storage change, negative = inhibition” value was 3.23% (inactive) and the cell number change was 6.19%.

As for `Cc1cc(C)n2c(SCc3c(C)noc3C)nnc2n1`, the “lipid storage change, negative = inhibition” value is 3.32% (inactive) and the cell number change was 2.46%.

Take `COc1cc(OC)c(NC(=O)CCNS(=O)(=O)c2cc(Br)cnc2N)cc1Cl`: the call was inactive.

`NC(=O)C1CCN(c2ccc(C(F)(F)F)cc2[N+](=O)[O-])CC1`: the “lipid storage change, negative = inhibition” value is 3.26% (inactive).

As for `CN1C/C(=C\c2ccc(N3CCOCC3)cc2)C(=O)/C(=C/c2ccc(N3CCOCC3)cc2)C1`, the Potency is 7.31 µM (active) and the cell number change was determined as -12.7%.

Turning to `COc1ccc(C2C(C(=O)NCc3cccnc3)c3ccccc3C(=O)N2C)cc1OC` (stereo not drawn), the Potency is 2.59 µM (active) and the cell number change was -17.1%.

Regarding `O=[N+]([O-])c1cccc(OCCN2CCC(Cc3ccccc3)CC2)c1`, the compound was classed as inactive and the cell number change is 10.2%.

With `COc1ccc(NC2CCCN(C(=O)CN3C(=O)c4ccccc4C3=O)C2)cc1OC` (stereo not drawn), the Potency was 18.4 µM (active) and the cell number change was -13.7%.

Take `O=C(c1ccccc1Oc1ccccc1)N1CCN(c2ccc(F)cc2)CC1`: the “lipid storage change, negative = inhibition” value was -12.6% (inactive) and the cell number change is 14.1%.

Turning to `Cc1c(N)cccc1N`, the “lipid storage change, negative = inhibition” value is 6.46% (inactive) and the cell number change is 16.6%.

For `O=C(CSc1ccccc1)Nc1cccc(S(=O)(=O)N2CCOCC2)c1`, the compound was classed as inactive and the cell number change was -14.2%.

For `COc1ccccc1C(=O)NC(=O)COC(=O)c1oc2ccccc2c1C`, the “lipid storage change, negative = inhibition” value is -2% (inactive) and the cell number change came to 20%.

With `OC(COc1ccc(OCC(O)CN2CCCCCC2)cc1)CN1CCCCCC1` (stereo not drawn), the “lipid storage change, negative = inhibition” value was 13.9% (inactive) and the cell number change was -8.16%.

Turning to `CCO[C@@H]1OC(C(=O)NCc2nc3ccccc3[nH]2)=C[C@H](C)[C@H]1CCCO`, the outcome was inactive and the cell number change was found to be -18.5%.

On to `CCN1C(=O)[C@@H]2[C@@H](c3ccc(-c4ccc(OC)cc4)c(OC)c3)N3CCCC[C@@]3(C(=O)OC)[C@@H]2C1=O`, for which the Potency was 9.2 µM (active) and the cell number change is 24.8%.

For the compound `Oc1ccc(C[C@H]2CNCCN2CC2(c3ccccc3)CC2)cc1`, the “lipid storage change, negative = inhibition” value was -18.7% (inactive) and the cell number change amounted to 19.8%.

In the case of `CC(NC(=O)CN1c2cccc3cccc(c23)S1(=O)=O)c1ccc(S(N)(=O)=O)cc1` (stereo not drawn), the “lipid storage change, negative = inhibition” value is 24.5% (inactive) and the cell number change was found to be 20.8%.

As for `O=C(O)C1CCCN1C(=O)Oc1ccccc1` (stereo not drawn), the Potency is 23.1 µM (active) and the cell number change was 0.79%.

In the case of `O=C(Nc1cccc(O)c1)C(=O)Nc1ccccn1`, the “lipid storage change, negative = inhibition” value is 16% (inactive) and the cell number change is 0.58%.

On to `CCNC(=S)NCc1ccc2[nH]c(C)cc2c1`, for which the call was inactive and the cell number change was 15.9%.

Regarding `CN(C)c1ccc(/C=C/C(=O)c2ccccc2O)cc1`, the compound was classed as inactive.

As to `Cc1cc(C)c(NC(=O)CS(=O)CC(=O)NCC2CCCO2)c(C)c1` (stereo not drawn), the “lipid storage change, negative = inhibition” value is 4.71% (inactive) and the cell number change is 3.77%.

As to `COC(=O)CN1C(=S)N(C)C(=O)/C1=C/c1cccs1`, the compound was classed as inactive.

For the compound `Oc1[nH]c2ccccc2c1N=Nc1ncnc2c1oc1ccccc12`, the “lipid storage change, negative = inhibition” value is -11.9% (inactive) and the cell number change was 8.73%.

Take `O=c1cc(-c2ccc3c(c2)OCCO3)oc2ccc(Cl)cc12`: the “lipid storage change, negative = inhibition” value is 5.34% (inactive) and the cell number change was 12.3%.

`O=C(CCN1C(=O)/C(=C/c2ccccc2Cl)SC1=S)Nc1ccccn1`: the Potency was 20.6 µM (active) and the cell number change was -0.66%.

On to `O=C(c1ccc(-n2cncn2)c([N+](=O)[O-])c1)N1CCN(c2cccc(Cl)c2)CC1`, for which the “lipid storage change, negative = inhibition” value was -19.8% (inactive) and the cell number change worked out at 25.4%.

As for `CC(=O)N1N=C(c2ccncc2)OC12CCCCCC2`, the “lipid storage change, negative = inhibition” value is 5.71% (inactive) and the cell number change is 5.48%.

As for `COCCNC(=O)Cn1nc(-c2ccccc2C)ccc1=O`, the “lipid storage change, negative = inhibition” value is -4.82% (inactive) and the cell number change is 8.76%.

Consider `COc1ccc(NC(=O)Cc2ccc(C)c(C)c2)cc1Cl`, for which the call was inactive and the cell number change came to -32.8%.

With `O=C(CSc1ccc(Cl)cc1)NCc1ccncc1`, the “lipid storage change, negative = inhibition” value is 2.06% (inactive) and the cell number change was determined as 8.1%.

`COc1ccc(OC(=O)/C=C/c2ccc([N+](=O)[O-])cc2)cc1`: the “lipid storage change, negative = inhibition” value was -3.13% (inactive) and the cell number change amounted to 3.89%.

On to `Cc1cc(=O)oc(C)c1C(=O)Nc1ccc(Cl)cn1`, for which the “lipid storage change, negative = inhibition” value was -4.54% (inactive) and the cell number change was 1.04%.

With `COc1ccc(Br)cc1CN1CCCCCCC1`, the “lipid storage change, negative = inhibition” value is 4.43% (inactive) and the cell number change came to 9.97%.

With `COc1cc(NC(=O)c2ccc(Br)cc2)c(OC)cc1NC(=O)c1ccccc1`, the Potency is 18.4 µM (active) and the cell number change was -19.9%.

Turning to `COc1cccc2cc(C(=O)Oc3ccccc3)c(=O)oc12`, the “lipid storage change, negative = inhibition” value is -22.4% (inactive) and the cell number change is -11.3%.

In the case of `C[C@H](NC(=O)CCn1nnc2ccccc2c1=O)C(=O)O`, the “lipid storage change, negative = inhibition” value was 9.98% (inactive) and the cell number change is -17.6%.
